KB-3-1 tox: KB-3-1 parental cell cytotoxicity | 1.4% of 400,000 active | KB-3-1 viability, CellTiter-Glo ATP luminescence, 72 h | Potency, µM (doses to about 46.1 µM), actives largely listed as cytotoxic | AID 1347075; note: % is set by controls: 0 for no effect and ±100 for the full control effect; nearly all actives have a fitted effect of over 60% in size
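Cytotoxicity in the drug-sensitive parental line KB-3-1 was scored as loss of CellTiter-Glo luminescence following 72 h incubation with compound. Values come from curve fitting of normalized concentration-response data.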
RORgamma inh: ROR gamma (mouse) transcription inhibition; Drosophila S2 Gal4-RORgamma UAS-luciferase reporter, 20 h; 5.4% of 310,000 active; Potency, µM (series often up to 53.6 µM), for inactives: top-dose activity change, negative = inhibition, actives largely listed as inhibitors; P51450; AID 2551; note: % is set by controls: 0 for no effect and ±100 for the full control effect; nearly all actives have a fitted effect of over 60% in size
Target sequence (P51450 whole entry, looked up, the tested form may be a part): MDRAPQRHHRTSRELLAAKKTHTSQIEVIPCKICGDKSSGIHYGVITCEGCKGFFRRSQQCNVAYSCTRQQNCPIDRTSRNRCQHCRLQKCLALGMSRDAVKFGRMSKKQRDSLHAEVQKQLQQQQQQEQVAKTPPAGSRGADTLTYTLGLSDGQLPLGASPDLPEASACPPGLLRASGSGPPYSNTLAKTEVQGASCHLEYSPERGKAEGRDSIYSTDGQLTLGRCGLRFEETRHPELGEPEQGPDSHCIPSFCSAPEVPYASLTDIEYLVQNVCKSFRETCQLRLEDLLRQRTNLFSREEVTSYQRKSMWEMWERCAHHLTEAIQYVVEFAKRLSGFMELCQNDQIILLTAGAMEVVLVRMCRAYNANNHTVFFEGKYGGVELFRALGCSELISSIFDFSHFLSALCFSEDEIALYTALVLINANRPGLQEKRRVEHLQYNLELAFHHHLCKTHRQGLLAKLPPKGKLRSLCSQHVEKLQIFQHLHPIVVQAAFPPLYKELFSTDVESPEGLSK
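Luciferase reporter read in Schneider cells carrying Gal4-RORγ (mouse) and UAS-Photinus luciferase; cells given compound 1 h before 700 uM copper sulfate induction, then incubated 20 h at ambient temperature.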
KB-V1 cytotox: KB-V1 MDR subline cytotoxicity. KB-V1 MDR cells viability, CellTiter-Glo, 72 h. Potency, µM (titrated, usually from 46.1 µM), usual class: cytotoxic. 3.4% of 400,000 active. AID 1347076; note: % is set by controls: 0 for no effect and ±100 for the full control effect; nearly all actives have a fitted effect of over 60% in size
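KB-V1, DMEM (no phenol red) + 10% FBS; cpd pin-transferred, titration series; 72 h, 37 degrees C; CellTiter-Glo, luminescence. Data normalized, curve-fit.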
Gal4-VP16 FLuc: Gal4-VP16 reporter inhibition counter-screen | Drosophila S2 Gal4-VP16 UAS-luciferase, luminescence, 20 h | Potency, µM (highest dose often 53.6 µM), without a hit: at the top dose activity, negative = inhibition, actives largely listed as inhibitors | 3.5% of 310,000 active;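 note: Gal4-VP16 expression switched on by copper sulfate through the metallothionein promoter; % is set by controls: 0 for no effect and ±100 for the full control effect; nearly all actives have a fitted effect of over 50% in size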
MCF10A rereplic: induces DNA re-replication in MCF 10a normal breast cells | AID 624296 | Potency, µM (series often up to 46.1 µM), for inactives: at the top dose activity, positive = re-replication, usual class: activators | 2.9% of 350,000 active | MCF 10A DNA re-replication, Hoechst nuclear intensity, 48 h; note: % of control where 0% means no effect; nearly all actives have a fitted effect of over 50% in size
SW480 rereplic: induces DNA re-replication in SW480 colon adenocarcinoma cells. SW480 DNA re-replication, Hoechst DNA content imaging, 48 h. Potency, µM (titrated, usually from 46.1 µM), for inactives: at the highest dose re-replication activation, hits mostly activators. 1.8% of 340,000 active. AID 624297; note: % of control where 0% means no effect; nearly all actives have a fitted effect of over 55% in size
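Quantitative HTS format with DMSO vehicle controls; 48 hr drug incubation at 37 C, then 40 min Hoechst staining and scanning imager measurement at 405 nm excitation.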
The depositor's hits bear a star; [ ] = remark or other dose. In the library only some 10% were active in any assay of this set; here they are far more common. Calls come from the whole dose curve; as a rule, active = well fitted curve in the direction sought with a large enough effect; inconclusive = small, poorly fitted or top-dose-only effect, or another doubt; inactive = no such curve, though single readings can be large; an effect the other way counts as inactive or inconclusive. Potency is the fitted concentration of half-maximal effect.

Screening [Hg+][c]1ccccc1 returned KB-3-1 tox inconclusive, RORgamma inh inconclusive, KB-V1 cytotox inconclusive, Gal4-VP16 FLuc 2.82µM*, MCF10A rereplic 51.1% and SW480 rereplic 10.6µM*.
`Cc1[nH]cnc1CCN` gave RORgamma inh -20.9% and Gal4-VP16 FLuc -6.2%.
Screening CCN1C[C@@]2(OC(=O)c3ccccc3NC(C)=O)CCC(OC)[C@@]34C5CC6C(OC)C[C@@](O)(C(CC23)[C@@H]14)C5(O)C6OC (stereo partly drawn) returned RORgamma inh -16.6% and Gal4-VP16 FLuc -23.0%.
`COC1/C=C/C=C(\C)Cc2cc(O)c(Cl)c(c2)N(C)C(=O)CC(OC(=O)C(C)C)C2(C)OC2C(C)C2CC1(O)NC(=O)O2` (stereo not drawn) gave KB-3-1 tox inconclusive, KB-V1 cytotox 0.731µM*, MCF10A rereplic inconclusive and SW480 rereplic inconclusive.
`CCCCn1c(=O)c(C(=O)NCc2ccccc2)c(O)c2ccccc21` gave KB-3-1 tox inactive, RORgamma inh inconclusive, KB-V1 cytotox inactive, Gal4-VP16 FLuc inconclusive, MCF10A rereplic -3.5% and SW480 rereplic 0.7%.
N#Cc1cn(C2OC(CO)C(O)C2O)c2ncnc(N)c12 (stereo not drawn) was read as KB-3-1 tox 0.0073µM*, KB-V1 cytotox inconclusive, MCF10A rereplic 18.7% and SW480 rereplic 12.0%.
`CC(C)CON=O` gave RORgamma inh -12.0% and Gal4-VP16 FLuc -3.8%.
`CCS(=O)(=O)N1CCCC(C(=O)N2CCC3(CC2)OCCO3)C1` (stereo not drawn) gave KB-3-1 tox inactive, RORgamma inh -15.7%, KB-V1 cytotox inactive, Gal4-VP16 FLuc -4.7%, MCF10A rereplic 1.5% and SW480 rereplic -5.2%.
`CCCCCn1c(=O)c(C(=O)NCc2ccco2)c(O)c2ccccc21` gave KB-3-1 tox inactive, RORgamma inh -25.2%, KB-V1 cytotox 20.6µM*, Gal4-VP16 FLuc -10.4%, MCF10A rereplic 11.8% and SW480 rereplic 1.0%.
Screening CCOC(=O)[C@]12Cc3ccccc3[C@H]1N(Cc1ccccc1)C(=O)c1cc(F)c(F)cc12 returned KB-3-1 tox 23.1µM* and KB-V1 cytotox 10.3µM*.
`C=CCN1C(=O)NC(=O)/C(=C/C=C/c2ccccc2)C1=O` gave KB-3-1 tox inactive, RORgamma inh inconclusive, KB-V1 cytotox inactive, Gal4-VP16 FLuc -0.6%[10 µM], MCF10A rereplic inconclusive and SW480 rereplic inconclusive.
For Cc1ccc(-c2nc(N(C)C3CCN(C)CC3)c3ccccc3n2)cc1 the results were KB-3-1 tox inactive, RORgamma inh -7.8%, KB-V1 cytotox 20.6µM*, Gal4-VP16 FLuc 5.9%, MCF10A rereplic 6.0% and SW480 rereplic 12.7%.
For CC1(C)N(O)C2CCCCC2N1O (stereo not drawn) the results were KB-3-1 tox inactive, RORgamma inh 15.8µM*, KB-V1 cytotox inactive, Gal4-VP16 FLuc inconclusive, MCF10A rereplic 10.0% and SW480 rereplic -0.7%.
COC(=O)Nc1nc2ccccc2[nH]1 was read as KB-3-1 tox 10.3µM*, RORgamma inh -6.1%, KB-V1 cytotox 3.66µM*, Gal4-VP16 FLuc 4.6%, MCF10A rereplic inconclusive and SW480 rereplic inconclusive.
`CCCN1CCCC2Cc3[nH]ncc3CC21` (stereo not drawn) gave RORgamma inh 3.1% and Gal4-VP16 FLuc -3.8%.
For C=C1[C@@H](C)[C@H]2[C@H](Cc3ccccc3)NC(=O)[C@]23OC(=O)/C=C/[C@H](O)CCC[C@@H](C)C/C=C/[C@H]3[C@@H]1O the results were KB-3-1 tox inactive, RORgamma inh 5.9%, KB-V1 cytotox inconclusive, Gal4-VP16 FLuc 3.0%, MCF10A rereplic inconclusive and SW480 rereplic 5.8µM*.
Screening COC[C@H]1OC(=O)c2coc3c2[C@@]1(C)C1=C(C3=O)[C@@H]2CCC(=O)[C@@]2(C)C[C@H]1OC(C)=O returned KB-3-1 tox 20.6µM*, KB-V1 cytotox inconclusive, MCF10A rereplic inconclusive and SW480 rereplic 7.9%.
COc1ccc(NC2Oc3cc4c(cc3C(c3cc(OC)c(OC)c(OC)c3)C2C)OCO4)cc1 (stereo not drawn) was read as KB-3-1 tox 1.64µM*, KB-V1 cytotox 5.8µM*, MCF10A rereplic 0.581µM* and SW480 rereplic 1.03µM*.
COc1ccc(-n2nc(C(=O)NCC(=O)N3CCC4(CC3)OCCO4)c3ccccc3c2=O)cc1OC was read as KB-3-1 tox inactive, RORgamma inh 15.8µM*, KB-V1 cytotox inactive, Gal4-VP16 FLuc inconclusive, MCF10A rereplic -2.9% and SW480 rereplic -3.9%.
Screening NCCNC[C@@H](N)CCCN=C(N)N[N+](=O)[O-] returned RORgamma inh -5.7% and Gal4-VP16 FLuc -10.6%.
CCCOCCN(C(=O)CCl)c1c(CC)cccc1CC was read as RORgamma inh -13.2% and Gal4-VP16 FLuc 2.8%.
Screening ClCc1ccccn1 returned RORgamma inh -3.7% and Gal4-VP16 FLuc -14.1%.
Screening CCCCOc1ccc(Cn2c(=O)oc3ccccc32)cc1 returned KB-3-1 tox inactive, RORgamma inh 21.2%, KB-V1 cytotox inactive, Gal4-VP16 FLuc -4.8%, MCF10A rereplic inconclusive and SW480 rereplic 6.9%.
COCC(=O)N1CCC2(CCCN(Cc3ccncc3)C2)CC1 was read as RORgamma inh -11.3% and Gal4-VP16 FLuc -18.1%.
For CCCCC/C=C\C/C=C\C/C=C\C/C=C\CCCC(=O)OCCN the results were RORgamma inh 8.7% and Gal4-VP16 FLuc inconclusive.
For CC(=O)OC[C@H](N)C(=O)c1ccccc1 the results were RORgamma inh 2.7% and Gal4-VP16 FLuc -5.9%.
`ClCC(Cl)CCl` gave RORgamma inh 1.6% and Gal4-VP16 FLuc -1.2%.
Screening COC1C(O)C(C)OC(OC2C(Oc3cccc4c(O)c5c(=O)oc6ccc(C)c7c(=O)oc(c34)c5c67)OC(C)C(O)C2O)C1O (stereo not drawn) returned KB-3-1 tox 14.6µM*, KB-V1 cytotox inactive, MCF10A rereplic 8.2µM* and SW480 rereplic 20.6µM*.

Screening data deposited in PubChem by National Center for Advancing Translational Sciences (NCATS).
